Hit rate of the full screen: of about 39,000 compounds, about 500 (1.3%) were called active. The full list was thinned out, with actives kept by preference.

For this test, the system named is S. aureus RN4220. Kind of test: growth inhibition call (relative growth <= 0.2). Particulars: 50 µM.
Consider `C[C@@H]1CCCCO[C@H](CN(C)C(=O)CCC(F)(F)F)[C@@H](C)CN([C@@H](C)CO)C(=O)c2cc(NS(=O)(=O)c3ccc(F)cc3)ccc2O1`, for which the growth inhibition call was “inactive”. The same measure for `CC[C@@]1(O)C[C@H](O[C@H]2C[C@H](N(C)C)[C@H](O[C@H]3C[C@H](O)[C@H](O[C@H]4CCC(=O)[C@H](C)O4)[C@H](C)O3)[C@H](C)O2)c2c(cc3c(c2O)C(=O)c2c(O)cccc2C3=O)[C@H]1C(=O)OC`: “inactive”; for `C[C@@H]1CCCCO[C@@H](CN(C)S(=O)(=O)c2ccc(F)cc2)[C@@H](C)CN([C@@H](C)CO)C(=O)c2cc(NC(=O)Cc3ccccc3)ccc2O1`: “inactive”; for `C[C@@H]1CN([C@@H](C)CO)C(=O)c2cc(NC(=O)CCN3CCOCC3)ccc2O[C@H]1CN(C)S(=O)(=O)c1ccc(F)cc1`: “inactive”. The same measure for `Cn1sccc1=O`: “inactive”; for `Cc1ccc(S(=O)(=O)Nc2ccc3c(c2)C(=O)N([C@H](C)CO)C[C@@H](C)[C@H](CN(C)Cc2ccc(C(F)(F)F)cc2)O3)cc1`: “inactive”. The entry for `COC(=O)N/N=C/c1ccc([N+](=O)[O-])o1` is “inactive”; for `OC1OC(c2ccc(Cl)c(Cc3ccc(OC4CCOC4)cc3)c2)C(O)C(O)C1O` (stereo not given) it is “inactive”; for `CN[C@@H](C)C(=O)N[C@H]1CN(C(=O)CC(C)C)CC[C@H]2CC[C@@H](C(=O)NC(c3ccccc3)c3ccccc3)N2C1=O` it is “inactive”.

For the compound `CCCC[C@@H](C)/C=C(C)/C=C(\C)C(=O)NC1=C[C@@](O)(/C=C/C=C/C=C/C(=O)NC2C(=O)CCC2=O)[C@@H]2O[C@@H]2C1=O`, the growth inhibition call was “active”. The entry for `CCC1OC(=O)CC(O)C(C)C(OC2OC(C)C(O)C(N(C)C)C2O)C(CCN2CC(C)CC(C)C2)CC(C)C(=O)C=CC(C)=CC1COC1OC(C)C(O)C(OC)C1OC` (stereo not given) is “active”; for `CC(=O)C1CCC2C3CC=C4CC(OC(=O)CCC(=O)O)CCC4(C)C3CCC12C` (stereo not given) it is “inactive”; for `C[C@H](CO)N1C[C@H](C)[C@H](CN(C)Cc2ccncc2)Oc2ccc(NC(=O)Nc3ccc(C(F)(F)F)cc3)cc2C1=O` it is “inactive”. The entry for `C[C@@H]1CN([C@@H](C)CO)C(=O)c2cccc(NC(=O)Nc3ccc(F)cc3)c2O[C@H]1CN(C)C(=O)Nc1ccc(C(F)(F)F)cc1` is “inactive”; for `CC1CN(c2c(F)c(N)c3c(=O)c(C(=O)O)cn(C4CC4)c3c2F)CC(C)N1` (stereo not given) it is “inactive”.

Values taken from the antibiotic and cytotoxicity screens of Wong et al. (2023).
